FMDV antiviral = foot and mouth disease virus antiviral activity. AID 1159524. FMDV antiviral cell-based qHTS. Potency, µM (doses to about 57.9 µM), usual class: inhibitors. 410,000 compounds, 1.2% hits; calls by dose curve; tested in HEK293T cells; also: read-out not given here; nearly all actives have a fitted effect of over 45% in size
HCMV antiviral = inhibitors of human cytomegalovirus | HFF cells, HCMV-luciferase reporter, 72 h; hits give low values | activity change, negative = inhibition, % at 57.5 µM | 410,000 compounds, 4.5% hits | AID 1259415; in the data active = activity change below about -60%; inconclusive = no clear call, values can overlap the other calls; inactive = above about -39%
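After 16 h attachment at 37C, HFF cells received test compound and HCMV-luciferase (1 PFU/cell); reporter luminescence read 72 h later, data normalized against buffer-only and known inhibitor Salinomycin.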
MARV entry inh = Marburg virus entry inhibition | Potency, µM (doses to about 37.8 µM), most hits filed as inhibitors | 300,000 compounds, 1.8% hits | Marburg virus pseudotyped entry inhibition, cell reporter; calls by dose curve; tested in HEK293 cells
LASV entry inh = blocks Lassa virus binding to or entry into cells; Lassa virus pseudotype entry inhibition, cell reporter; Potency, µM (top dose mostly 37.9 µM), most hits filed as inhibitors; 300,000 compounds, 1.2% hits; AID 540256; calls by dose curve; tested in HEK293 cells; also: nearly all actives have a fitted effect of over 50% in size
HCV inhibitor = HCV inhibition. Huh7.5.1 HCVcc-Cre infection, luciferase reporter, 44 h. Potency, µM (series often up to 41.8 µM), usual class: inhibitors. 340,000 compounds, 3.4% hits; active = well fitted inhibition curve with a large enough effect; inconclusive = small, poorly fitted or top-dose-only effect, or another doubt; inactive = no such curve, though single readings can be large or run the other way
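Antiviral activity was scored by luciferase reporter output from cells infected with HCVcc-Cre (~0.5 moi) in presence of compound, 44 h infection period, cells seeded 1,000/well 4 h prior.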
Of the large screens only hits and unclear results are named; the others gave an inactive call; ! = not confirmed by another sample. Rows were chosen to be rich in hits. Some 7.9% of all compounds tested hit in one or more screens of this group.

COc1ccc(OC)c2sc(NC(=O)CCS(=O)(=O)c3ccccc3)nc12	HCV inhibitor inconclusive (no result: MARV entry inh, LASV entry inh)
COc1ccc(OC)c2sc(NC(=O)CCSc3ccccc3)nc12	HCV inhibitor 10µM (no result: MARV entry inh, LASV entry inh)
CC1=CC(=O)C(C(C)C)=C/C1=C(\c1cc(C(C)C)c(OP(=O)(O)O)cc1C)c1ccccc1C(=O)O	HCMV antiviral -98.2, MARV entry inh inconclusive, LASV entry inh inconclusive, HCV inhibitor inconclusive
CCCNC(=O)N1[C@H]2CC[C@@H]1C(C(=O)OC)=C(c1ccc(F)cc1F)C2	none (no result: MARV entry inh, LASV entry inh)
CC[n+]1c(/C=C/c2c[nH]c3ccccc23)ccc2cc(C)ccc21	FMDV antiviral 12.6µM, HCMV antiviral -99.0, MARV entry inh inconclusive, LASV entry inh inconclusive, HCV inhibitor 4.47µM
Cn1c(=O)oc2cc(S(=O)(=O)N3CCC(C(=O)N4CC=C(c5ccccc5)CC4)CC3)ccc21	HCMV antiviral -72.6 (no result: MARV entry inh, LASV entry inh)
S=C(Nc1ccc2nsnc2c1)NC1CCCCC1	HCMV antiviral -61.6, MARV entry inh inconclusive
Cc1cc(N/N=C/c2cccc(Cl)c2)nc(-n2nc(C)cc2C)n1	HCMV antiviral -86.8, MARV entry inh inconclusive, LASV entry inh inconclusive, HCV inhibitor 17.8µM
S=C(Nc1ccc(Oc2ccccc2)cc1)NC1CCCCCC1	MARV entry inh inconclusive, LASV entry inh inconclusive, HCV inhibitor inconclusive
O=C(Cc1ccccc1)NNC(=O)Cc1ccccc1	none
Cc1ccc(NC(=O)NCC2CCN(Cc3cccc(Cl)c3)CC2)c(Cl)c1	HCMV antiviral -65.5, HCV inhibitor 12.6µM (no result: MARV entry inh, LASV entry inh)
O=C(CSc1nc2ccc([N+](=O)[O-])cc2s1)NCC1CCCO1 (stereo unspecified)	HCMV antiviral -70.6, HCV inhibitor inconclusive
COC(=O)C1=C(c2ccc(Cl)c(C(F)(F)F)c2)C[C@@H]2CC[C@H]1N2C(=O)NCCOc1ccccc1Cl	FMDV antiviral inconclusive, HCV inhibitor 10µM (no result: HCMV antiviral, MARV entry inh, LASV entry inh)
S=C(NCc1ccc2c(c1)OCO2)Nc1ccc2nsnc2c1	HCMV antiviral -66.3, HCV inhibitor inconclusive
Cc1nn(-c2ccccc2Cl)c(Cl)c1/C=N/Nc1nc2ccccc2s1	FMDV antiviral 0.0009µM, HCMV antiviral -93.7, MARV entry inh 0.0326µM, LASV entry inh 1.12µM
COc1cc2ccccc2cc1C(=O)N1CCN(c2nc3c(C)cc(C)cc3s2)CC1	none (no result: MARV entry inh, HCV inhibitor)
CC(C)c1ccc2[nH]c(O)c(N=NC(=O)c3cccc(S(=O)(=O)N4CCCCC4)c3)c2c1	FMDV antiviral inconclusive, MARV entry inh 10µM, LASV entry inh inconclusive, HCV inhibitor 11.2µM
O=C1CN(C(=O)CSc2nc3ccccc3c(=O)n2CC2CCCO2)c2ccccc2N1 (stereo unspecified)	FMDV antiviral inconclusive (no result: MARV entry inh, LASV entry inh)
O=C1CN(C(=O)CSc2nc3cc(Cl)ccc3c(=O)n2Cc2ccccc2)c2ccccc2N1	HCMV antiviral inconclusive, MARV entry inh inconclusive, LASV entry inh inconclusive, HCV inhibitor 11.2µM
NC(=O)C1(NC(=O)[C@@H]2CC3(CC(c4cccc(NC(=O)[C@@H]5CCC(=O)N5)c4)=NO3)CN2C(=O)c2ccccc2)CC1 (stereo partly specified)	none (no result: MARV entry inh, LASV entry inh)
CCC(CO)Oc1cc(NC(=O)c2ccccc2)c2ncn(C(C)C)c2c1 (stereo unspecified)	HCV inhibitor inconclusive (no result: MARV entry inh, LASV entry inh)
CCOC(=O)CN1C(=O)[C@@]2(CC(C)=CC[C@@H](COc3ccccc3)O2)c2ccccc21	LASV entry inh inconclusive (no result: FMDV antiviral, HCMV antiviral, HCV inhibitor)
C[C@@H]1[C@H]2[C@@H]3CC[C@@H](C3)[C@H]2CN[C@H]1c1cn(Cc2ccccc2)c2ccccc12	HCV inhibitor 22.4µM (no result: MARV entry inh, LASV entry inh)
CCC(C)NC(=O)CCCN1C(=O)CCn2nc(-c3cccn3C)cc21 (stereo unspecified)	none (no result: MARV entry inh, HCV inhibitor)
O=C(NN=C1C[C@@H](O)[C@H](O)[C@H]2[C@@H]3C(=O)N(C4CCCCC4)C(=O)[C@@H]3CC[C@@H]12)OCc1ccccc1	none (no result: FMDV antiviral, HCMV antiviral, LASV entry inh, HCV inhibitor)
O=C(O)c1ccccc1N/N=C/C1=C(N2CCOCC2)C(=C\c2ccccc2)/CC1	none
Cn1cnnc1SCC(=O)N1N=C2/C(=C/c3ccco3)CCCC2C1c1ccco1 (stereo unspecified)	HCMV antiviral -61.3
COc1ccc(OC)c2sc(NC(=O)C(C)C)nc12	HCV inhibitor 7.94µM (no result: MARV entry inh, LASV entry inh)
CCCSc1ncc(Cl)c(C(=O)Nc2ccc(S(=O)(=O)N3CC(C)OC(C)C3)cc2)n1 (stereo unspecified)	HCMV antiviral -67.5, MARV entry inh inconclusive, HCV inhibitor 10µM
CCC(=O)N1CCc2cc(S(=O)(=O)Nc3cc(C)ccc3OC)ccc21	none (no result: HCV inhibitor)
COc1ccc(C(=O)CC(=O)C(=O)Nc2ccc(C)cc2Cl)cc1	MARV entry inh inconclusive, LASV entry inh inconclusive, HCV inhibitor 10µM
OC1CCCN(CC(O)COc2ccc(-c3ccccc3)cc2)C1 (stereo unspecified)	MARV entry inh inconclusive, HCV inhibitor inconclusive
C=C(C)CSc1nc2sc3c(c2c(=O)n1-c1ccccc1)CCC(C)C3 (stereo unspecified)	none (no result: MARV entry inh, HCV inhibitor)
COc1ccc(C(=O)NCCc2nnc3n2CCN(CC2CC=CCC2)CC3)cc1 (stereo unspecified)	none (no result: HCMV antiviral, MARV entry inh, LASV entry inh, HCV inhibitor)
CCCOc1ccc(C(=O)N2CC3(CC(c4cccc(NC(=O)[C@@H]5CCC(=O)N5)c4)=NO3)C[C@H]2C(=O)NC2(C(N)=O)CC2)cc1 (stereo partly specified)	HCMV antiviral -64.4 (no result: LASV entry inh)
Cc1c(C(=O)Nc2ccc3c(c2)OCO3)sc2nc(-c3ccccc3)cn12	LASV entry inh inconclusive, HCV inhibitor 3.98µM
CC1=C(C(=O)OCCc2ccccc2)C(c2ccsc2)NC(=O)N1C (stereo unspecified)	HCMV antiviral -66.5, LASV entry inh inconclusive
O=C(NCC1Cc2cccc(-c3ncccn3)c2O1)C1CCOC1 (stereo unspecified)	none (no result: HCMV antiviral, MARV entry inh, LASV entry inh, HCV inhibitor)
Cc1cc(N/N=C/c2cccc([N+](=O)[O-])c2)nc(-n2nc(C)cc2C)n1	HCMV antiviral inconclusive, HCV inhibitor inconclusive
Cc1ccc(NC(=O)NCC2CCN(Cc3cccc(Cl)c3)CC2)cc1Cl	FMDV antiviral inconclusive, HCMV antiviral -92.5!, MARV entry inh inconclusive
Cc1cc(N/N=C/c2ccc(O)cc2O)nc(-n2nc(C)cc2C)n1	FMDV antiviral inconclusive, HCMV antiviral inconclusive, MARV entry inh 3.66µM, LASV entry inh 7.31µM, HCV inhibitor inconclusive
COc1ccc2nc(SCC(=O)c3c(C)[nH]c4ccccc34)nc(C)c2c1	none (no result: HCV inhibitor)
O=C(NCC1CCCO1)c1cccc(NS(=O)(=O)c2ccccc2)c1 (stereo unspecified)	MARV entry inh inconclusive, HCV inhibitor inconclusive
CCOCCCNC(=O)C(c1ccccc1)N(Cc1ccc2c(c1)OCO2)C(=O)c1ccc(NC(C)=O)cc1 (stereo unspecified)	MARV entry inh inconclusive, LASV entry inh inconclusive (no result: HCV inhibitor)
CCCSc1nc2c(c(=O)[nH]1)C(c1ccc(F)cc1F)CC(=O)N2 (stereo unspecified)	none (no result: HCV inhibitor)
O=C(N/N=C/C1=C(N2CCOCC2)C(=C\c2ccccc2)/CC1)Nc1ccccc1	HCMV antiviral -70.9, MARV entry inh inconclusive, HCV inhibitor inconclusive
COc1ccc(Cl)cc1Nc1nc(-c2sc(NC(=O)CC(C)C)nc2C)cs1	HCV inhibitor 11.2µM (no result: MARV entry inh, LASV entry inh)
Cc1cc(NC(=O)c2ccccc2Cl)no1	LASV entry inh inconclusive
CN(C)C(CNC(=O)CCc1nc2sc3c(c2c(=O)[nH]1)CCCC3)c1ccccc1 (stereo unspecified)	MARV entry inh 10µM, HCV inhibitor inconclusive
